Assay results from PubChem BioAssay (NCATS).
Records with an inconclusive call do not appear. Entries that show only a call come without a potency. Activity calls are given as the source filed them. The call rests on the fitted dose curve; in most records, active means well fitted inhibition curve with a large enough effect; inconclusive means small, poorly fitted or top-dose-only effect; inactive means flat fitted curve, though single readings scatter.

Assays:
Assay in all cases: qHTS profiling for inhibitors of Plasmodium falciparum proliferation (AID 504749); further: nearly all actives have a fitted effect of over 60% in size
Details in all cases: P. falciparum in erythrocytes, SYBR Green DNA, 72 h; series mostly up to 28.7 µM
FAB9 = tested on: FAB9
Method in brief: (§1)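 Infected RBCs, 0.3% parasitemia/2.5% Hct final; cpd 72 h, 37 C, 5% CO2; lysis buffer with saponin/triton/SYBR Green I, o/n RT dark; FI 485/535; norm. to artemisinin (0.29 uM) and DMSO.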

GB4 = tested on: GB4
Method in brief: as §1

HB3 = tested on: HB3
Method in brief: as §1

ICS = tested on: ICS
Method in brief: as §1

JCK = tested on: JCK
Method in brief: as §1

N140 = tested on: N140
Method in brief: as §1

P93_24 = tested on: P93_24
Method in brief: as §1

P94_40 = tested on: P94_40
Method in brief: as §1

PAD = tested on: PAD
Method in brief: as §1

PC15 = tested on: PC15
Method in brief: as §1
Potency means the concentration at half of the fitted maximal effect.

Compound	Potency (FAB9)	Potency (GB4)	Potency (HB3)	Potency (ICS)	Potency (JCK)	Potency (N140)	Potency (P93_24)	Potency (P94_40)	Potency (PAD)	Potency (PC15)
Clc1cccc(SC2CCNCC2)n1	inactive	inactive	inactive	inactive	inactive	inactive	inactive	inactive	inactive	inactive
CCOC(=O)CC(SP(=S)(OC)OC)C(=O)OCC (centres undefined)	inactive	inactive	inactive	inactive	inactive	inactive	inactive	inactive	inactive	inactive
C[C@](O)(CS(=O)(=O)c1ccc(F)cc1)C(=O)Nc1ccc(C#N)c(C(F)(F)F)c1	inactive	inactive	inactive	inactive	inactive	inactive	inactive	inactive	inactive	inactive
CN1C(=O)C(O)N=C(c2ccccc2)c2cc(Cl)ccc21 (centres undefined)	inactive	inactive	inactive	inactive	inactive	inactive	inactive	inactive	inactive	inactive
CCC1(c2ccccc2)C(=O)N(COC)C(=O)N(COC)C1=O	inactive	inactive	inactive	inactive	inactive	inactive	inactive	inactive	inactive	inactive
O=C(O)CCCc1ccc(N(CCCl)CCCl)cc1	inactive	inactive	inactive	inactive	inactive	inactive	inactive	inactive	inactive	inactive
CN1C(=O)COc2c(C(=O)NC3CN4CCC3CC4)cc(Cl)cc21 (centres undefined)	inactive	inactive	inactive	inactive	inactive	inactive	inactive	inactive	inactive	inactive
Nc1nc(N)nc(NC2CC2)n1	inactive	inactive	inactive	inactive	inactive	inactive	inactive	inactive	inactive	inactive
CCCCCCC(=O)CCCCCC/C=C/C[C@@H](O)[C@H](O)[C@@](N)(CO)C(=O)O	inactive	inactive	inactive	inactive	inactive	inactive	inactive	inactive	inactive	inactive
CC(C)=CC1C(C(=O)OCN2C(=O)C3=C(CCCC3)C2=O)C1(C)C (centres undefined)	inactive	inactive	inactive	inactive	inactive	inactive	inactive	inactive	inactive	inactive
NNc1ccccc1	inactive	inactive	inactive	inactive	inactive	inactive	inactive	inactive	inactive	inactive
c1ccc2c(c1)sc1ccccc12	inactive	inactive	inactive	inactive	inactive	inactive	inactive	inactive	inactive	inactive
NC(=O)CS(=O)C(c1ccccc1)c1ccccc1 (centres undefined)	inactive	inactive	inactive	inactive	inactive	inactive	inactive	inactive	inactive	inactive
CCC1(CC)C(=O)C=CNC1=O	inactive	inactive	inactive	inactive	inactive	inactive	inactive	inactive	inactive	inactive
C[C@]12CC[C@@H]3c4ccc(OC(=O)N(CCCl)CCCl)cc4CC[C@H]3[C@@H]1CC[C@@H]2O	inactive	inactive	inactive	inactive	inactive	inactive	inactive	inactive	inactive	inactive
Clc1ccc2c(c1)C(c1ccccc1)=NCc1nncn1-2	inactive	inactive	inactive	inactive	inactive	inactive	inactive	inactive	inactive	inactive
CCCC(C)(COC(N)=O)COC(N)=O	inactive	inactive	inactive	inactive	inactive	inactive	inactive	inactive	inactive	inactive
Oc1ccc(Cl)cc1	inactive	inactive	inactive	inactive	inactive	inactive	inactive	inactive	inactive	inactive
O=C1Nc2ccc(Cl)cc2C(c2ccccc2)=NC1O (centres undefined)	inactive	inactive	inactive	inactive	inactive	inactive	inactive	inactive	inactive	inactive
Nc1ccccc1C(=O)O	inactive	inactive	inactive	inactive	inactive	inactive	inactive	inactive	inactive	inactive
CN1C(=O)CC(=O)N(c2ccccc2)c2cc(Cl)ccc21	inactive	inactive	inactive	inactive	inactive	inactive	inactive	inactive	inactive	inactive
COc1c2c(cc3c1OCO3)CCN(C)C2	inactive	inactive	inactive	inactive	inactive	inactive	inactive	inactive	inactive	inactive
CCC(C)(C)c1ccc(O)cc1	inactive	inactive	inactive	inactive	inactive	inactive	inactive	inactive	inactive	inactive

Compound	Potency (FAB9)	Potency (GB4)	Potency (HB3)	Potency (ICS)	Potency (JCK)	Potency (N140)	Potency (P93_24)	Potency (P94_40)	Potency (PAD)	Potency (PC15)
O=C1CN=C(c2ccccc2)c2cc([N+](=O)[O-])ccc2N1	inactive	inactive	inactive	inactive	inactive	inactive	inactive	inactive	inactive	inactive
COP(=S)(OC)SCN1C(=O)c2ccccc2C1=O	inactive	inactive	inactive	inactive	inactive	inactive	inactive	inactive	inactive	inactive
CN1C[C@H](C(=O)N[C@]2(C)O[C@@]3(O)[C@@H]4CCCN4C(=O)[C@H](Cc4ccccc4)N3C2=O)C=C2c3cccc4[nH]cc(c34)C[C@H]21	6.31 µM (active)	1.69 µM (active)	0.447 µM (active)	0.0398 µM (active)	7.08 µM (active)	0.282 µM (active)	0.398 µM (active)	0.251 µM (active)	0.199 µM (active)	0.794 µM (active)
O=C1OC(c2ccc(O)c(S(=O)(=O)O)c2)(c2ccc(O)c(S(=O)(=O)O)c2)c2c(Br)c(Br)c(Br)c(Br)c21	inactive	inactive	inactive	inactive	inactive	inactive	inactive	inactive	inactive	inactive
O=P1(N(CCCl)CCCl)NCCCO1 (centres undefined)	inactive	inactive	inactive	inactive	inactive	inactive	inactive	inactive	inactive	inactive
O=c1oc2ccccc2c(O)c1Cc1c(O)c2ccccc2oc1=O	inactive	inactive	inactive	inactive	inactive	inactive	inactive	inactive	inactive	inactive
COP(=S)(OC)Oc1ccc(S(=O)(=O)N(C)C)cc1	inactive	inactive	inactive	inactive	inactive	inactive	inactive	inactive	inactive	inactive
CNC(C)(C)Cc1ccccc1	inactive	inactive	inactive	inactive	inactive	inactive	inactive	inactive	inactive	inactive
CC(C)c1cccc(C(C)C)c1O	inactive	–	inactive	inactive	inactive	inactive	inactive	inactive	inactive	inactive
O=C1Nc2ccc(Cl)cc2C(c2ccccc2Cl)=NC1O (centres undefined)	inactive	inactive	inactive	inactive	inactive	inactive	–	–	–	inactive
CC(C)(C)NCC(O)c1cc(Cl)c(N)c(C(F)(F)F)c1 (centres undefined)	inactive	12 µM (active)	–	4.47 µM (active)	11.2 µM (active)	2.82 µM (active)	3.55 µM (active)	–	12.6 µM (active)	11.2 µM (active)
COc1ccc2c(c1)C13CCCC[C@@H]1C(C2)N(C)CC3 (some centres undefined)	inactive	–	inactive	–	inactive	inactive	–	–	–	–
NCCc1ccc(O)cc1	inactive	inactive	inactive	inactive	inactive	inactive	inactive	inactive	inactive	inactive
O=C1c2ccccc2C(=O)C1C(=O)C(c1ccccc1)c1ccccc1	inactive	–	inactive	–	inactive	inactive	inactive	inactive	inactive	inactive
CC(C)(C)NCC(O)c1ccccc1Cl (centres undefined)	inactive	13.5 µM (active)	–	7.08 µM (active)	inactive	–	–	11.2 µM (active)	–	–
COP(=S)(OC)Oc1ccc(SC)c(C)c1	inactive	inactive	inactive	inactive	–	inactive	inactive	inactive	inactive	inactive
CCOP(=S)(OCC)Oc1ccc2c(C)c(Cl)c(=O)oc2c1	inactive	inactive	inactive	–	inactive	–	–	11.2 µM (active)	inactive	inactive
C=CCN1C[C@H](C)N([C@H](c2ccc(C(=O)N(CC)CC)cc2)c2cccc(OC)c2)C[C@H]1C	–	–	–	12.6 µM (active)	inactive	–	–	–	–	–
Cc1ncsc1CCCl	inactive	inactive	inactive	inactive	inactive	inactive	–	inactive	inactive	inactive
Clc1ccc(C(c2ccc(Cl)cc2)C(Cl)(Cl)Cl)cc1	inactive	–	inactive	–	inactive	–	inactive	–	–	inactive
Cc1nnc2n1-c1ccc(Cl)cc1C(c1ccccc1)=NC2	inactive	inactive	inactive	8.91 µM (active)	–	inactive	inactive	–	inactive	inactive
C=C(C)[C@H]1CN[C@H](C(=O)O)[C@H]1CC(=O)O	inactive	inactive	inactive	inactive	inactive	inactive	–	–	inactive	inactive
